Results published in PubChem BioAssay AID1578 (Sanford-Burnham Center for Chemical Genomics, 2009).
The whole screen tested about 290,000 compounds, of which about 3,000 (1%) were called active. The list comes from a sample in which actives are over-represented; it also holds similar structures and randomly drawn compounds. Unmarked numbers belong to inactive results. No stated cut-off is given here; in the data, active means inhibition mostly above about 36% (no sharp cut-off); inactive means mostly below about 34%.

assay: inhibition of NOD1-driven NF-kB reporter – cell-based, luminescence, uHTS, primary screen (AID 1578); details: NOD1-driven NF-kB luciferase reporter cells, at 4 µM, hits give high values;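 further: HEK-293T reporter cells stimulated with the NOD1 agonist gamma-tri-DAP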

Row | Structure (SMILES) | inhibition
1 | c1ccc2c(c1)OCC(CNc1ncnc3sccc13)O2 (stereo unspecified) | 57.1%
2 | O=C(CCCCl)Nc1c2c(nn1-c1ccccc1)CSC2 | -34.6%
3 | CCCC(=O)NC(c1cccs1)c1cc(Cl)c2cccnc2c1O (stereo unspecified) | 55.3% (active)
4 | O=C1NC(=O)/C(=C\c2ccc(O)cc2O)S1 | -22.3%
5 | O=C(CSc1c(F)c(F)cc(F)c1F)Nc1ccc(C2SCCS2)cc1 | -7.2%
6 | CCCC/C(O)=C1\C(=O)CCCC1=NCCc1c(C)[nH]c2ccc(OC)cc12 | -7.7%
7 | CC1CCN(C(=O)c2ccccc2NC(=O)c2cccc(S(=O)(=O)N3CCOCC3)c2)CC1 | -2.3%
8 | N#C/C(=C\N1CCN(Cc2ccc3c(c2)OCO3)CC1)c1nc2ccccc2s1 | 24.5%
9 | C=CCOc1c(CNc2ccc(C(=O)O)cc2)cccc1OC | -2.4%
10 | COc1ccc(C2C(C(N)=O)=C(C)Nc3ncnn32)cc1 (stereo unspecified) | -4.5%
11 | COC(=O)C1Cc2ccccc2CN1C(=O)CCl (stereo unspecified) | 39.2%
12 | C=CCN(c1ccccc1C(=O)O)S(=O)(=O)c1ccc(C)cc1 | -26.8%
13 | COc1cc(O)c2c(c1)OC(C)(C)CC2=O | 5.2%
14 | O=C(N/N=C/c1ccccn1)c1ccc([N+](=O)[O-])cc1 | 67.9% (active)
15 | COc1ccc(C(C(=O)NC2CCCC2)N(C(=O)c2ccoc2C)c2ccc(C)cc2)cc1 (stereo unspecified) | -10.4%
16 | Cc1c(-c2ccccn2)c(=O)[nH]n1-c1ccc(F)cc1 | -25.2%
17 | O=C(OCCN1CCCCC1)c1cccc(F)c1 | -21.9%
18 | CN1C(=O)Cc2cc(S(=O)(=O)NCCc3ccc(Cl)cc3)ccc21 | -20.9%
19 | CN(CC(=O)Nc1ccc(Cl)c(Cl)c1)C1CCCCC1 | -29.4%
20 | O=C(O)c1ccc(NC2=C(n3nnc4ccccc43)C(=O)c3ccccc3C2=O)cc1 | -3.8%
21 | CCOC(=O)C1=C(CCl)NC(=O)NC1c1ccc2c(c1)OCO2 (stereo unspecified) | 72.5% (active)
22 | Cc1ccc(-c2nc(-c3ccccn3)no2)cc1 | 89.5% (active)
23 | OCCN1CCN(c2nc(-c3ccccc3)c3cc(Br)ccc3n2)CC1 | -12.3%
24 | Cc1nn(Cc2ccc(C(=O)N3CCN(C(=O)c4ccco4)CC3)o2)c(C)c1[N+](=O)[O-] | -22.1%

Row | Structure (SMILES) | inhibition
25 | Cc1sc(NC(=O)CCl)c(C(=O)c2ccccc2)c1C | 60.9% (active)
26 | Cn1c(=O)c2c(nc(N3CCN(c4ccc([N+](=O)[O-])cc4)CC3)n2C)n(C)c1=O | 0.8%
27 | O=C(c1ccccn1)c1conc1C(=O)c1ccc(Br)cc1 | 0.5%
28 | COc1ccccc1N1CCN(C(=O)CSc2nc3ccccc3nc2N2CCC(C)CC2)CC1 | 58.1% (active)
29 | Cc1cc(C)cc(NC(=O)c2ccc(CN3CCc4ccccc4C3)cc2)c1 | 39.1%
30 | Cc1noc2ncnc(N3CCCC3)c12 | -13.8%
31 | CN(CCCNC(=O)Cn1c(=O)c2cccn2c2ccccc21)Cc1ccccc1 | -17.1%
32 | Cc1ccc(C(=O)NS(=O)(=O)c2ccc(N=NN(C)C)cc2)cc1 | 46.6% (active)
33 | O=S(=O)(CC(CN1CCCCC1)N1CCCCC1)c1ccccc1 (stereo unspecified) | 9.2%
34 | Cc1ccc(C(=O)NC(C(=O)Nc2ccccc2)c2ccccc2)cc1 (stereo unspecified) | -3.5%
35 | CC1CCCC(NC(=O)c2ccc(CNc3c(N4CCCC4)c(=O)c3=O)cc2)C1C (stereo unspecified) | -28.2%
36 | CC1(C)CN(c2cccc(Br)c2)C1=O | -15.6%
37 | O=C(Nc1nc(-c2ccc3c(c2)OCO3)cs1)C1CC1 | -36.4%
38 | COc1ccc(S(=O)(=O)N2Cc3ccccc3CC2C(=O)N2CCOCC2)cc1 (stereo unspecified) | 3.2%
39 | CC(=O)c1cccc(NC(=S)Nc2ccn(Cc3cccc4ccccc34)n2)c1 | -5.1%
40 | COc1ccc(CNCc2cccc(Oc3ccccc3)c2)cc1 | 65.8% (active)
41 | CCC(=O)Nc1cccc2c1C(=O)N(C)C2=O | 83.2% (active)
42 | O=C(NC1CCSC1=O)c1ccccc1 (stereo unspecified) | 18.9%
43 | O=C(C[N+]1(CC#Cc2ccccc2)CCCCC1)c1ccc(Cl)cc1 | -15.6%
44 | Cc1cc(/C=C2\Sc3ccccc3N2C)cc(C)[n+]1CC1CCCO1 (stereo unspecified) | 56.7% (active)
45 | O=C(NCC1CCCO1)c1cc2ccccc2nc1Cl (stereo unspecified) | -20.2%
46 | Cc1c(C)c2c(OCC(=O)N3CCC(C(=O)O)CC3)cc3c(c2oc1=O)CCC(C)(C)O3 | -8.2%
47 | COC(=O)c1ccccc1C(=O)c1cccc2ccccc12 | 30.1%
48 | COC(=O)C1CCN(C(=O)/C(C)=C\c2ccccc2)CC1 | -32.2%

Row | Structure (SMILES) | inhibition
49 | O=C(O)c1ccc(C(=O)C(=O)c2ccccc2)cc1 | -2.3%
50 | CCOC(=O)c1ccc(N2C(=O)c3n[nH]c(C)c3C2c2cccnc2)cc1 (stereo unspecified) | 9.9%
51 | CCOc1ccc(OCc2cccc(C(=O)N3CCCC3)c2)cc1 | -38%
52 | CCOC(=O)N1CCC(NC(=S)Nc2ccc3nc(N4CCN(C)CC4)cc(C)c3c2)CC1 | 3.9%
53 | COc1ccc(/C=N/Nc2nc(-c3cccc(S(=O)(=O)N4CCCC4)c3)cs2)cc1OC | 52.7%
54 | CCOC(=O)C1CCN(CCC(=O)Nc2ccc(C)cc2)CC1 | -32.1%
55 | Cn1c(SCC(=O)NC2CCCCC2)nnc1-c1cccc(N)c1 | 46.1% (active)
56 | CCOc1cc2nc(-c3ccc(OC)c(OC)c3)nc(N3CCOCC3)c2cc1OC | -23.5%
57 | COc1ccc2c(C)cc(SCC(=O)Nc3cccnc3Cl)nc2c1 | -12.9%
58 | CCN1C(=O)C(CC(=O)Nc2ccc(OC)cc2)N(CCCN2CCN(c3ccc(F)cc3)CC2)C1=S (stereo unspecified) | -47.7%
59 | Cc1cc(C)c(/C=C(\C#N)C(N)=S)c(C)c1 | 106% (active)
60 | CCN1C(=O)/C(=c2\o/c(=C3\C=Cc4ccccc4N3CC)c(=O)n2CC)SC1=S | 4.4%
61 | CCOC(=O)CNC(=O)Cc1ccc(Cl)cc1 | -9.2%
62 | COCCn1c(SCc2ccc(OC)c(F)c2)nnc1-c1ccncc1 | -14.1%
63 | COc1ccc(CNC(=O)CN(C(=O)CCC(=O)Nc2ccccn2)c2ccc3c(c2)OCO3)cc1 | -19.9%
64 | CC(C)(CO)N=Cc1c(O)[nH]c2ccccc12 | -14.8%
65 | CS(=O)(=O)c1nc(-c2ccccc2)cc(-c2ccccc2)c1C#N | 68.3% (active)
66 | O=S(=O)(O)c1cccc2c(N=Nc3ccc(O)c4ncccc34)cccc12 | 25.1%
67 | CN1CCN(c2ccc(-c3ccc4ccccc4n3)cc2)CC1 | 90.2% (active)
68 | COc1ccc(CCNC(=O)C/C(C)=N/NC(=O)c2ccc(N)cc2)cc1OC | -10.1%
69 | COc1ccc(-n2c(Cc3cccn3C)nnc2SCC(=O)Nc2cccc(C)c2C)cc1 | 33.3%
70 | Brc1cccc(-c2nc3cccnc3nc2-c2cccc(Br)c2)c1 | 23.6%
71 | O=C(Nn1cc(C(=O)Nc2ccc(F)cc2F)c2ccccc2c1=O)c1cnccn1 | -21.1%
72 | CCN(CC)Cc1c(C(=O)N/N=C/c2ccc(OCc3ccccc3C)cc2)nnn1-c1nonc1N | -6.7%

Row | Structure (SMILES) | inhibition
73 | CSCC[C@H](N)C(=O)NCC1CCC(C(=O)Nc2ccc3c(c2)OCO3)CC1 (stereo partly specified) | -1.6%
74 | CC(C(=O)N(C1CC1)C1(C(=O)Nc2ccccc2)CCCC1)N1C(=O)c2ccccc2C1=O (stereo unspecified) | 7.8%
75 | COc1ccc(NC(=O)CSc2nnc(CN3CCOCC3)n2C)cc1Cl | -15%
76 | O=[N+]([O-])c1ccc(-c2cnc3ccccc3n2)cc1 | -42.9%
77 | COc1ccc(NC(=S)N2CCC(NC(=O)c3ccc(F)cc3)CC2)cc1 | -29%
78 | Cc1cc(=O)[nH]c(SCC(=O)Nc2ccc(F)c([N+](=O)[O-])c2)n1 | -19.5%
79 | CCN(CC)C(=S)SC1=CCS(=O)(=O)C1 | -17.5%
80 | FC(F)(F)c1cccc(Cn2cnc(NC(=S)NCCc3ccccc3)n2)c1 | -22.4%
81 | CC1(C)CC(=O)C=C(NC2=CC3OC(c4ccccc4)OCC3OC2=O)C1 (stereo unspecified) | 61.7% (active)
82 | CC(C)N=c1scc(-c2cccs2)n1/N=C/c1ccc(O)c(O)c1O | 54.6%
83 | CCOC(=O)c1sc(NC(=O)C(C)Sc2nnc(N)s2)nc1C (stereo unspecified) | -12.9%
84 | CCOc1ccccc1N1CC(C(=O)N2CCc3ccccc32)CC1=O (stereo unspecified) | 17.6%
85 | CCN(CC)c1nc(N)nc(N(c2ccccc2)c2ccccc2)n1 | 13.6%
86 | CCc1cc(-c2[nH]ncc2-c2ccc3c(c2)OCO3)c(O)cc1O | 97.7% (active)
87 | CCc1ccc(NC(=O)COc2cccc(-n3cnnn3)c2)cc1 | 4.3%
88 | CCOC(=O)c1c(C)[nH]c2c1-c1ccccc1C(=O)C2=O | 106% (active)
89 | CCOC(=O)c1c(NC(=O)c2cccc(N3C(=O)CCC3=O)c2)sc2c1CCN(CC)C2 | -16.7%
90 | O=C(CSc1ccc(-c2ccccn2)nn1)NCc1ccc(F)cc1 | -16.2%
91 | NC(=O)c1cc2ccccc2o/c1=N\NC(=O)c1ccc(F)cc1 | -3.2%
92 | CC(=O)Nc1cccc(NC(=O)c2ccc([N+](=O)[O-])cc2Cl)c1 | -5.3%
93 | COc1ccc(CC(=O)Nc2ncc([N+](=O)[O-])s2)cc1OC | -65%
94 | COc1cc(OC)cc(OCC(O)Cn2cnc(-c3ccccc3)c2)c1 (stereo unspecified) | -19.2%
95 | CCOC(=O)c1c(C)[nH]c(C)c1C(=O)CSc1nc2ccccc2c(=O)n1-c1ccc(C)cc1 | -25.1%
96 | COc1ccc(C(=O)CC(=O)c2ccc(OC)cc2)cc1 | -23.3%
